# “And” between values parts separate entries of the source, which are not always exact repeats. Equal values may be shown once. Records with an inconclusive call do not appear. For part of these data: Results with a measured potency or affinity are listed apart. The source made the active and inactive calls. Cut-off read from the data, not from the text of the source, unless noted: active = parasite load remaining mostly below about 12% (no sharp cut-off); inactive = mostly above about 10%.
# How the values were obtained:
# [1] = polyglutamine-triggered caspase-3 activation inhibitors, cell-based (AID 1583); conditions: polyglutamine-induced caspase-3 activation, cell assay; stronger effect = higher value;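 tested at 10 µM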
# [2] = inhibitors of polyQ aggregate elongation, biochemical, solid-phase synthetic aggregates, QA3 (AID 1585; call rule not given here); conditions: biotin-polyQ incorporation; EC50: measured here: elongation inhibition potency; inhibition: at 100 µM, stronger effect = higher value
# [3] = suppressors of polyQ aggregation in yeast, 75Q-TubU reporter (AID 1593); conditions: Yeast 75Q polyglutamine aggregation reporter
# [4] = rescue of polyQ-huntingtin neuronal dysfunction in worms, whole organism, C. elegans mechanosensory neurons, N-terminal huntingtin (AID 1599); conditions: touch response, stronger effect = higher value
# [5] = inhibitors of mitochondrial cytochrome c release, biochemical, purified mitochondria (AID 1603); conditions: stronger effect = lower value;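 note: mouse liver mitochondria challenged with calcium chloride; signal normalized to the plate average as 100%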
# [6] = inhibitors of polyQ protein aggregation (AID 1604); conditions: polyglutamine-induced protein aggregation inhibition assay; stronger effect = higher value; tested at 2.5 µM
# [7] = enhancers of glutamate uptake in motor neurons, MN-1 cell line (AID 1612); conditions: MN-1 motor neuron cells, stronger effect = higher value;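 note: tested at 1 µM final; 0% = mean of DMSO vehicle wells on each plate; positive means more glutamate uptake than control and negative means less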
# [8] = suppressors of polyglutamine aggregation in yeast, 75Q-TubH (AID 1616); conditions: S. cerevisiae 75Q-TubH polyglutamine aggregation suppression; stronger effect = higher value
# [9] = liver-stage malaria parasite growth inhibition, primary screen, cell-based, HepG2, luciferase luminescence, HepG2 viability (AID 624349);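 note: 100% = mean of DMSO negative control wells on the same plate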; conditions: P. berghei liver stage in HepG2, luciferase luminescence, concentration not given here; parasite load remaining: stronger effect = lower value; viability: measured here: HepG2 viability without parasites
# [10] = differential killing of epithelial or mesenchymal cells, primary screen, imaging, PC-3E GFP, TEM4-18 mCherry, co-culture (AID 1345086;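 active = compounds killing one labelled cell type while sparing the other, by normalised counts and ratio limits, not self-fluorescent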;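 for all read-outs here: cells exposed to compound for 72 h before imaging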;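 for red/green cell ratio (normalised): normalised mesenchymal count divided by normalised epithelial count so high means epithelial killing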); conditions: imaging cell counts, at 1 µM; for red/green cell ratio (normalised): actives lie on both sides, counts scaled to control wells, 1 = unselective
# [11] = sensitizers of A549 cells to miR-34 induction, primary screen, imaging, A549 dox-inducible miR-34, nuclei and caspase counts (AID 1347080;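 active = compounds whose cell count with miR-34 switched on is under 0.7 times the count with it off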); conditions: A549 miR-34 inducible, Hoechst nuclei count, 48 h
# [12] = viability rescue of complex I mutant cybrids, primary screen, cell-based, galactose medium, ATP luminescence (AID 1645843;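 active = z-score of at least 1.8 in each of two replicates, scored against plate mean and spread of sample wells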;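 note: positive z means more ATP and so rescue of galactose-driven cybrid death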); conditions: complex I mutant cybrid cells, 72 h, stronger effect = higher value
# [13] = reducers of polyQ inclusions in PC12 cells, cell-based, NGF-treated PC12, GFPQ80 (AID 1614); conditions: PC12 NGF-treated GFP-polyQ80 inclusion reduction;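 note: lower means fewer inclusions and 0 means no inclusions at all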
# [14] = biological target: Mitogen-activated protein kinase 7 (Homo sapiens) (UniProt Q13164); assay: ERK5 transactivation activators in reporter cells, primary screen, cell-based, HTS (AID 1508626;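 active = luciferase signal above three times the same-plate solvent-only control wells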;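 note: luciferase driven by Gal4-ERK5 fusion binding five Gal4 sites before minimal TATA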); conditions: HeLa Gal4-ERK5 transactivation, 18 h, at 5 µM, stronger effect = higher value
# Chain of Mitogen-activated protein kinase 7 (Homo sapiens) (Q13164 whole entry, looked up, the tested form may be a part): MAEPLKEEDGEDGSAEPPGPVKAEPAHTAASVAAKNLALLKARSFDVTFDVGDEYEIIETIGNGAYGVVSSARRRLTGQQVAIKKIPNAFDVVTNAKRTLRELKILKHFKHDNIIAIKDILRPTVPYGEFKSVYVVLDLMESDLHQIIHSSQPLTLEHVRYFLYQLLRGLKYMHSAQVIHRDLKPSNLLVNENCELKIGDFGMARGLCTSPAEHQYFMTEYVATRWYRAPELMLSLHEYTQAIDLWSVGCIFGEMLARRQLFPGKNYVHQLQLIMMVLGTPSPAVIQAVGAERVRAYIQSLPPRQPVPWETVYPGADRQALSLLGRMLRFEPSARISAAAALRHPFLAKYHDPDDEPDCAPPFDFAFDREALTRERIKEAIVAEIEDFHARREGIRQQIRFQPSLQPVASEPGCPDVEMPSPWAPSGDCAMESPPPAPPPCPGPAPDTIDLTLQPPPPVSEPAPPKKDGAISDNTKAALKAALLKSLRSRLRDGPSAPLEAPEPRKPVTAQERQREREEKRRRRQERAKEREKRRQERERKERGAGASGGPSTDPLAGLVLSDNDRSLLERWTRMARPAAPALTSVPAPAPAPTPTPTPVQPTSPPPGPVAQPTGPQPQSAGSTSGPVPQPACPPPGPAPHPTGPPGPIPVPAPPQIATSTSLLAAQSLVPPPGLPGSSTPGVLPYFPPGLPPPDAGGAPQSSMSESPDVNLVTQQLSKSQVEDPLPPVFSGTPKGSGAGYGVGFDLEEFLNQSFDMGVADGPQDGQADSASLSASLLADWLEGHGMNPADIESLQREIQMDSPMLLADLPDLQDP
# [15] = protection against mutant huntingtin cytotoxicity, PC12 cells, LDH release (AID 1610); conditions: PC12 mutant huntingtin toxicity, final LDH at 4 uM, stronger effect = lower value
# [16] = measured here: epithelial PC-3E GFP cell survival
# [17] = measured here: mesenchymal TEM4-18 mCherry cell survival
# [18] = stronger effect = lower value, cell number ratio, induced over uninduced
# [19] = measured here: relative caspase fold change +Dox/-Dox
# [20] = measured here: total cells with miR-34 induction, stronger effect = lower value
# [21] = measured here: total cells without miR-34 induction
smiles,measurement,setting,value
C#C[C@]1(O)CCC2C3CCc4cc(O)ccc4C3CC[C@@]21C (some centres undefined),inhibition,[1],15.5%
same,EC50,[2],129 µM
same,inhibition,[2],58.5% (active)
same,score,[3],0.67
same,rescue above control,[4],-11.3
same,cytochrome c release ratio,[5],1.15
same,inhibition of aggregation,[6],38.1%
same,glutamate uptake change,[7],-12.7%
same,aggregation suppression score,[8],0.484
same,parasite load remaining,[9],88.3% (inactive) and 66.4% (inactive)
same,viability,[9],76.2% and 99.2%
same,red/green cell ratio (normalised),[10],0.98 (inactive)
same,normalised cell number,[10]; [16],1.1
same,normalised cell number,[10]; [17],1.07
same,fold change,[11]; [18],1.12 (inactive) and 1.01 (inactive)
same,fold change,[11]; [19],1.15 and 1.03
same,cell count,[11]; [20],5370 and 6100
same,cell count,[11]; [21],4780 and 6050
same,z-score,[12],-0.545 (inactive)
C[C@@H]1CC2C3C[C@H](F)C4=CC(=O)C=C[C@]4(C)[C@@]3(F)[C@@H](O)C[C@]2(C)[C@@]1(O)C(=O)COC(=O)C(C)(C)C (some centres undefined),inhibition,[1],-23.2%
same,score,[3],1.34
same,rescue above control,[4],16
same,cytochrome c release ratio,[5],0.82
same,inhibition of aggregation,[6],39.8%
same,glutamate uptake change,[7],27.8%
same,inclusion score,[13],2
same,aggregation suppression score,[8],1.12
same,parasite load remaining,[9],119% (inactive) and 74% (inactive)
same,viability,[9],76.5% and 90.1%
same,red/green cell ratio (normalised),[10],1.34 (inactive)
same,normalised cell number,[10]; [16],1
same,normalised cell number,[10]; [17],1.35
same,fold change,[11]; [18],0.838 (inactive)
same,fold change,[11]; [19],1.19
same,cell count,[11]; [20],6940
same,cell count,[11]; [21],8290
same,luciferase signal,[14],20 AU (inactive)
COc1ccc(C[C@H](N)C(=O)N[C@@H]2[C@@H](CO)OC(n3cnc4c(N(C)C)ncnc43)[C@@H]2O)cc1 (some centres undefined),inhibition,[1],52.2%
same,score,[3],1.68
same,rescue above control,[4],-10.3
same,cytochrome c release ratio,[5],1.17
same,inhibition of aggregation,[6],54%
same,normalised LDH release,[15],1
same,glutamate uptake change,[7],15.3%
same,aggregation suppression score,[8],1.32
same,parasite load remaining,[9],54.7% (inactive) and 3.3% (inactive)
same,viability,[9],40.9% and 70.7%
same,red/green cell ratio (normalised),[10],1 (inactive)
same,normalised cell number,[10]; [16],0.94
same,normalised cell number,[10]; [17],0.94
same,fold change,[11]; [18],1.05 (inactive)
same,fold change,[11]; [19],1.45
same,cell count,[11]; [20],385
same,cell count,[11]; [21],366
